# Vaccinia Venus: inhibitors of vaccinia virus (Venus reporter); Vaccinia virus Venus reporter expression, fluorescence; Potency, µM (top dose mostly 36.5 µM), without a hit: at the highest dose activity change, negative = inhibition, most hits filed as inhibitors; 330,000 compounds, 0.46% hits; calls by dose curve; tested in A549 cells; further: potency means the concentration at half of the fitted maximal effect; nearly all actives have a fitted effect of over 30% in size
# FMDV inh: antivirals against foot and mouth disease virus | FMDV antiviral cell-based qHTS | Potency, µM (titrated, usually from 57.9 µM), for the others: top-dose activity change, negative = inhibition, usual class: inhibitors | 410,000 compounds, 1.2% hits; calls by dose curve; tested in HEK293T cells; further: read-out not given here; potency means the concentration at half of the fitted maximal effect; nearly all actives have a fitted effect of over 45% in size
# Marburg entry inh: Marburg virus entry inhibition. Marburg virus pseudotyped entry inhibition, cell reporter. AID 540276. Potency, µM (titrated, usually from 37.8 µM), inactives show at the top dose activity change, negative = inhibition, hits mostly inhibitors. 300,000 compounds, 1.8% hits; calls by dose curve; tested in HEK293 cells; further: potency means the concentration at half of the fitted maximal effect
# HCMV inh: inhibitors of human cytomegalovirus. HFF cells, HCMV-luciferase reporter, 72 h; stronger effect = lower value. activity change, negative = inhibition, % at 57.5 µM. 410,000 compounds, 4.5% hits; in the data active means activity change below about -60%; inconclusive means no clear call, values can overlap the other calls; inactive means above about -39%
#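 Screen run at 2 compound doses on HFFs infected with reporter HCMV, MOI 1 PFU/cell. Luciferase activity from cell lysates at 72 h post infection gave inhibition relative to buffer-only and Salinomycin wells.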
# VACV mCherry inh: inhibitors of vaccinia virus infection (mCherry reporter signal); 310,000 compounds, 0.63% hits; Vaccinia virus mCherry reporter infection, fluorescence; Potency, µM (highest dose often 36.5 µM), for inactives: top-dose activity change, negative = inhibition, hits mostly inhibitors; AID 720579; calls by dose curve; tested in A549 cells; further: potency means the concentration at half of the fitted maximal effect; nearly all actives have a fitted effect of over 35% in size
# Lassa entry inh: Lassa virus entry inhibition; Lassa virus pseudotype entry inhibition, cell reporter; AID 540256; 300,000 compounds, 1.2% hits; Potency, µM (titrated, usually from 37.9 µM), for the others: at the top dose activity change, negative = inhibition, actives largely listed as inhibitors; calls by dose curve; tested in HEK293 cells; further: potency means the concentration at half of the fitted maximal effect; nearly all actives have a fitted effect of over 50% in size
# * marks the source's active call; other numbers are inactive results; i = inactive; u = inconclusive; x = no result shown; ! = not active in a repeat; [ ] = remark or other dose. This is a sample that favours compounds with a hit; in the whole collection about 6.5% have one here. On the % scale 0 is the no-effect control and ±100 the full control effect.
SMILES,Vaccinia Venus,FMDV inh,Marburg entry inh,HCMV inh,VACV mCherry inh,Lassa entry inh
Oc1ccc(N=Cc2ccc(-c3cccs3)s2)cc1,x,3%,u,-21,x,u
O=C(C(c1ccccc1)c1ccccc1)N1CC[C@@]2(O)CCCC[C@H]2C1,-17%,-12%,5.6µM*,-7,i,-16%
CCCCC(=O)NCCc1c(Cc2ccccc2)[nH]c2ccccc12,-9%,-3%,x,x,i,x
COc1ccc(OC(=O)N2CCOCC2)cc1,x,43%,x,65,x,x
CCN(CC)c1ccc(C2C(C(N)=O)=C(C)Nc3ncnn32)cc1 (stereo unspecified),-2%,12%,x,4,-1%,4%[46.1 µM]
CCOC(=O)C1CCCN(Cc2cn3c(-c4cccc(Br)c4)nnc3s2)C1 (stereo unspecified),-8%,-22%,u,-3,-2%,-6%[46.1 µM]
COC(=O)CC=C[C@@H](C)[C@@H](C=NO[C@H](C)c1cn([C@H](CO)Cc2ccccc2)nn1)NS(=O)(=O)c1ccc(C)cc1,x,x,22%[14.2 µM],x,x,u
CCOc1ccc(-c2nc(C#N)c(N3CCN(CC)CC3)o2)cc1,x,-26%,11%,-17,x,-1%
O=C(Nc1ccc2c(c1)OCCO2)C1CCN(S(=O)(=O)c2cccc3nsnc23)CC1,-3%,-25%,-2%,-2,-9%,-3%
O=C(CSc1nc(-c2cccs2)cc(C(F)(F)F)n1)Nc1cc(OCC(F)(F)F)cc([N+](=O)[O-])c1,-30%,u,7.1µM*,u,-6%,u
CC1CC(Nc2ccccc2)c2ccccc2N1C(=O)c1cccnc1 (stereo unspecified),u,x,u,-36,u,-29%
CCCCCc1cc(=O)oc2c(C(CCN3CCCC(C)C3)c3ccc(N(C)C)cc3)c(OC)cc(OC)c12 (stereo unspecified),u,-12%,x,x,11µM*,x
COC(=O)[C@@H]1C[C@@]23C(=NN=C(SC)C2Nc2ccccc23)N1C(C)=O (stereo partly specified),x,x,-23%[14.2 µM],x,x,x
c1ccc(-c2cn3nc4c(nc3n2)CCCC4)cc1,-10%,5.6µM*,1µM*,39,-10%,1.1µM*
Cc1cc(Br)ccc1SCC(=O)NCC(c1ccco1)N1CCCCC1 (stereo unspecified),-4%,-23%,u,-17,i,-18%
Cc1ccc(C)c(Oc2ncnc(N)c2[N+](=O)[O-])c1,-8%,-14%,17%,u,-2%,-7%
COc1cccc(Nc2nnc(SCc3cc([N+](=O)[O-])cc4c3OCOC4)s2)c1,u,16µM*,-19%,-10,x,-12%
CCOc1ccc(CCNC(=O)CS(=O)(=O)Cc2nc(-c3ccccc3F)oc2C)cc1,-20%,-28%,u,-66*,i,1%[46.1 µM]
CC(=O)Nc1ccc(C#Cc2ccc(NC(C)=O)cc2)cc1,-6%,x,4.6µM*,-72*,-16%,7.3µM*
CCCCn1c(=O)n(-c2cc(OC)ccc2OC)c(=O)c2c3c(sc21)CN(C(C)=O)CC3,-3%,4%,6%[46.1 µM],-18,-13%,x
CC(NCC(O)COc1ccc2ccccc2c1)c1ccccc1 (stereo unspecified),-14%,-20%,u,-84*,u,1%
COc1ccc(Nc2ncnc3c2cnn3-c2ccccc2)cc1OC,u,10%,-11%,u,-13%,6%
CC(Oc1ccccc1)C(=O)Nc1ccc(OCc2cc(=O)n3ccsc3n2)cc1 (stereo unspecified),-3%,-27%,-19%[46.1 µM],-4,-8%,0%[46.1 µM]
CN(Cc1ccccc1)C(=O)Nc1c(Cl)cccc1Cl,3%,2%,x,79,5%,x
CC(C)c1ccc(C(C)NC(=S)NC2CCCCC2)cc1 (stereo unspecified),x,u,x,-89*,x,x
SMILES,Vaccinia Venus,FMDV inh,Marburg entry inh,HCMV inh,VACV mCherry inh,Lassa entry inh
O=C(NC1CCCCC1)c1ccc(CSc2nc3ccncc3n2Cc2cccc(F)c2)cc1,-15%,-22%,u,u,-16%,x
COC(=O)c1c(C(=O)OC)c(-c2ccc(OC)cc2)n2c1CS(=O)(=O)C2,x,-1%,x,-74*,x,x
CC(=O)c1ccc(NC(=O)c2sc3nc4c(cc3c2N)N2CCC4CC2)cc1,-6%,u,29%[46.1 µM],-3,-12%,u
O=S(=O)(Nc1cccnc1Cl)c1ccc2c(c1)OCCO2,-6%,6%,3%,0,-4%,u
CC(C)CCOc1ccc(-c2c(=O)n(OCc3ccc([N+](=O)[O-])cc3)c3ccccc3[n+]2[O-])cc1,x,-14%,-17%,-69*,x,-5%
Cc1ccc(OCC(=O)NCC2(N3CCOCC3)CCCCC2)cc1C,-9%,-21%,u,-60*,1%,1%[46.1 µM]
COc1ccc(S(=O)(=O)NCC(c2ccco2)N2CCN(c3ccccc3F)CC2)cc1C (stereo unspecified),-15%,0%,x,31,-11%,u
CCn1cc(C(=O)NCCCOC)c(=O)c2cc(S(=O)(=O)N(C)C3CCCCC3)ccc21,-6%,-19%,-13%,-36,-17%,6%
Cc1ccc(C)c(Nc2nc3c(S(=O)(=O)c4ccc(C(C)C)cc4)nnn3c3ccsc23)c1,-27%,-7%,x,-71*,-28%,u
Cc1ccc(CN2CCC(CNC(=O)c3cc4ccc5cccnc5c4[nH]3)CC2)cc1,u,-29%,x,-106*,u,u
CCc1ccc(S(=O)(=O)c2nnn3c2nc(NCCc2ccccc2)c2sccc23)cc1,-26%,9%,x,-81*,-29%,u
CCCOc1ccc(NC(=O)CC2C(=O)N(c3cccc(OC)c3)C(=O)N2CCc2ccncc2)cc1 (stereo unspecified),-7%,-16%,x,-2,-5%,-13%[46.1 µM]
CCNc1ccc(Br)cc(C(=O)/C=C/c2ccccc2Cl)c1=O,x,u,16µM*,-103*,x,u
O=[N+]([O-])c1nn(-c2ccc3c(c2)OCCO3)n(O)c1=Nc1ccc(Cl)cc1,-21%,x,u,-91*,-29%,u
Cc1ccc(-c2csc(N/N=C/c3ccco3)n2)cc1,-23%,56%,u,29,-23%,u
CN(CC1COc2ccccc2O1)C(=O)c1ccc(Cl)c(S(=O)(=O)N2CCCCCC2)c1 (stereo unspecified),x,2%,x,u,x,x
COc1ccc(-c2cc(C(F)F)n3ncc(C(=O)Nc4ccc(C(=O)N5CCOCC5)cc4)c3n2)cc1,x,-18%,x,-68*,x,x

# Screening data as filed in PubChem.
